Values without a mark were called inactive. No rule for the calls is given here. A value given as a limit tells only on which side of the number the result lay.
Potency is read from the fitted curve at half-maximal effect.

For the assay, the system named is HIV-1 nucleocapsid protein NCp7 (binding to TG oligonucleotide). Put plainly: HIV Nucleocapsid (AID 346).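 Also: potency is for inhibitors that block NC binding and lower polarization.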 Conditions: HIV-1 NC / fluorescein-TGTGTGTG probe, fluorescence polarization. The essentials:
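Fluorescence polarization readout: labelled TG4xF oligo (10 nM) with 100 nM nucleocapsid protein, high-salt (250mM NaCl) Hepes pH 7.5 buffer containing zinc and fresh reducing agents. Compounds added by pin tool; incubation 1 hr, room temperature.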
With `CC(=O)N1CCC2(CC1)CN(c1ccncc1)C2`, the Potency was over 20 µM.

As for `COc1ccc(-n2c(=O)c(C)nc3cnc(Oc4ccccc4)nc32)cc1`, the Potency was over 20 µM.

On to `c1cncc(-c2cncnc2NCc2cccs2)c1`, for which the Potency was over 20 µM.

In the case of `O=c1c(CCc2ccccc2)nc2cncnc2n1-c1ccccc1`, the Potency was over 20 µM.

For `CN(Cc1ccco1)c1ccnc(-c2ccccc2C(F)(F)F)n1`, the Potency is over 20 µM.

As to `COc1ccc(Oc2ncc3nc(-c4ccc(F)cc4)c(=O)n(CCC#N)c3n2)cc1`, the Potency was over 20 µM.

In the case of `N#Cc1ccc(CN2CC3(CCN(C(=O)c4cc(C(F)(F)F)cc(C(F)(F)F)c4)CC3)C2)cc1`, the Potency was over 20 µM.

For the compound `CCNc1ncc2nc(-c3ccccc3)c(=O)n(CCc3ccccc3)c2n1`, the Potency is over 4 µM.

Take `Cc1ccccc1-c1cc(N(C)Cc2ccco2)ncn1`: the Potency is over 20 µM.

Take `COCC(=O)N1CCC2(CCN(Cc3ccccc3OC)CC2)CC1`: the Potency was over 20 µM.

For `Cc1nc2cnc(Oc3cccc(Cl)c3)nc2n(C[C@H]2CCCO2)c1=O`, the Potency was over 20 µM.

As for `CN(C)C(=O)c1ccc(-c2ccc3ncnc(N(C)Cc4ccco4)c3c2)cc1`, the Potency is over 20 µM.

For the compound `O=c1c(-c2cc(F)cc(F)c2)nc2cncnc2n1Cc1ccc(F)cc1`, the Potency was over 20 µM.

As to `Cc1noc(C)c1-c1cc(N2CCN(C)CC2)ncn1`, the Potency is over 20 µM.

With `Cc1cnc(CNc2cc(-c3cccc(NS(C)(=O)=O)c3)ncn2)cn1`, the Potency is over 20 µM.

For `CN(C)c1ccc(-c2cc(NCc3cccnc3)ncn2)cc1`, the Potency was over 20 µM.

The values above are taken from PubChem BioAssay (NCATS).
